This note sets out measurements from PubChem BioAssay (NCI).

About 79,000 compounds went through this panel and 15% of them were active in at least one assay; those are over-represented in the sample as a whole. Unmarked numbers belong to inactive results. No stated cut-off is given here; in the data, active means growth inhibition above about 70%; inactive means the rest.

The nature of the assay: NCI Yeast Anticancer Drug Screen. Data for the sgs1 mgt1 strain (AID 161).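 Further: 0% = growth of cultures given vehicle only.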 The note with it: S. cerevisiae sgs1 mgt1 strain, at 50.0 µM, hits give high values. The method, boiled down: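 Mutant yeast exposed to compound; growth scored against vehicle-only wells.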
As to `Cc1cccc2nc(-c3ccccc3)ccc12`, the growth inhibition was 1.55%.

Turning to `C=CCCCCCCCCCO`, the growth inhibition is -1.9%. The result for `COc1ccc(-n2cc3c(=O)nccc-3c3ccccc32)cc1OC` reads 1.2%; that for `FC(F)(F)c1ccc(C2ON=C(c3ccccc3)N2C23CC4CC(CC(C4)C2)C3)cc1` (stereo not given), 25.1%; that for `Cc1ccccc1C(=O)OCCBr`, 4.15%. The result for `CC(C)(O)/C(=N/O)c1ccc(-c2ccccc2)cc1` reads 0.35%. The same measure for `COC(=O)C1=C(C)NC(C)=C(C(=O)OC)C1c1cccc(N=O)c1`: 13.3%; for `[O-][n+]1c2ccccc2nn1-c1ccccc1`: -2.65%; for `O=C(CN1C(=O)c2cccc3c(Br)ccc(c23)C1=O)c1ccc(Cl)cc1`: 5.85%. In the case of `S=C(S)NCNC(=S)S.[Zn+2]`, the growth inhibition was 26.1%.

`O=C(O)CC1CCCNC1` (stereo not given): the growth inhibition is -13.7%. The same measure for `CC1CCN(C(=O)C(c2ccccc2)c2ccccc2)CC1`: -3.1%. For the compound `C=C/C=C1\CCOC1=O`, the growth inhibition is 2.85%. As to `Cc1ccc(C)c(NC(=O)C(=O)C(C#N)c2c(Cl)cccc2Cl)c1` (stereo not given), the growth inhibition was 44.5%.

In the case of `COc1ccc2c(O)cc(C(=O)O)c(-c3ccccc3)c2c1`, the growth inhibition is -3.95%. In the case of `CCCC(CCC)C(=O)OCC(=O)c1ccc(-c2ccccc2)cc1`, the growth inhibition was 5%. The same measure for `CCC(=C(C#N)C#N)c1cc(OC)c(OC)c(OC)c1`: -24.2%; for `CCCCC(SC(CC)(CC)C(N)=O)C(N)=O` (stereo not given): 6.55%. The same measure for `NC(=O)C1CC(I)C2CC1C(=O)O2` (stereo not given): -4.45%. The same measure for `O/N=C/c1ccccn1`: -5.6%; for `Nc1nc(Cl)nc(Cl)c1N`: -17.3%; for `Cc1ccc(C(=O)N/N=C/c2ccccc2Cl)cc1`: 33.8%.

On to `CCOC(=O)/C(C#N)=C/c1c[nH]c2ccccc12`, for which the growth inhibition was 3.5%. Regarding `Nc1cccc(C(F)(F)F)c1N`, the growth inhibition was -6.7%. The same measure for `CCCCCCCCCCCCCCCCSc1ccncc1NN=O`: 17.1%.

In the case of `NC(C(=O)O)c1ccc(F)cc1` (stereo not given), the growth inhibition is 28.7%. The same measure for `CCOC(=O)CCC1(C(=O)OCC)CCCCC1=O` (stereo not given): -48.5%; for `CN(C)c1ccc(C2c3c(oc4ccccc4c3=O)Oc3oc4ccccc4c(=O)c32)cc1`: -9.85%; for `C=C1CN(C2=NCCO2)C1`: -5.65%. The same measure for `CCOc1c(Cc2ccccc2)c(=O)n2c3ccccc3n3c(=O)n(C)c(=O)c1c23`: -54.2%; for `CCC(CC)(C1CCC(=O)CC1)C1CCC(=O)CC1`: -1.05%. Consider `COC1/C=C/OC2(C)Oc3c(C)c(O)c4c(O)c(c(/C=N/OC/C=C(\C)CCC=C(C)C)c(O)c4c3C2=O)NC(=O)C(C)=C/C=C/C(C)C(O)C(C)C(O)C(C)C(OC(C)=O)C1C` (stereo not given), for which the growth inhibition is -2.65%. The same measure for `COc1cccc(CN(CCc2cccc(OC)c2OC)C(=O)CN2CCOCC2)c1O`: -0.05%; for `O=S(=O)(Cl)C1c2ccccc2-c2ccccc21`: 12.5%; for `O=C(/C=C/c1cccc(O)c1)c1ccccc1`: 38.4%. With `COc1ccc2[nH]c(=O)cc(C)c2c1`, the growth inhibition is -1.6%. `ONC1=Nc2ccccc2C(=S)N2CSCC12` (stereo not given): the growth inhibition is -26.4%. In the case of `O=[N+]([O-])c1cccnc1Sc1ccccc1C1=NCCCN1`, the growth inhibition was -3.45%. Consider `CCCCCCCCCCCCCCCCCCCCCCCCCC`, for which the growth inhibition was -19.2%.

With `CC(=O)N1CCc2ccccc2C1C1NCCc2ccccc21` (stereo not given), the growth inhibition is 13.1%.
